# Results filed as inconclusive are left out. The source made the active and inactive calls. Unless noted, the call rests on the fitted dose curve; in most records, active means well fitted curve in the direction sought with a large enough effect; inconclusive means small, poorly fitted or top-dose-only effect, or another doubt; inactive means no such curve, though single readings can be large; an effect the other way counts as inactive or inconclusive.
# Columns and labels:
# [1] = target: Cytochrome P450 2C9 (Homo sapiens) (UniProt P11712); experiment: qHTS Assay for Inhibitors and Substrates of Cytochrome P450 2C9 (AID 883); further: nearly all actives have a fitted effect of over 60% in size; further: potency means the concentration at half of the fitted maximal effect; on activity change, negative = inhibition: on the % scale 0 is the no-effect control and ±100 the full control effect
# Chain of Cytochrome P450 2C9 (Homo sapiens) (P11712 whole entry, looked up): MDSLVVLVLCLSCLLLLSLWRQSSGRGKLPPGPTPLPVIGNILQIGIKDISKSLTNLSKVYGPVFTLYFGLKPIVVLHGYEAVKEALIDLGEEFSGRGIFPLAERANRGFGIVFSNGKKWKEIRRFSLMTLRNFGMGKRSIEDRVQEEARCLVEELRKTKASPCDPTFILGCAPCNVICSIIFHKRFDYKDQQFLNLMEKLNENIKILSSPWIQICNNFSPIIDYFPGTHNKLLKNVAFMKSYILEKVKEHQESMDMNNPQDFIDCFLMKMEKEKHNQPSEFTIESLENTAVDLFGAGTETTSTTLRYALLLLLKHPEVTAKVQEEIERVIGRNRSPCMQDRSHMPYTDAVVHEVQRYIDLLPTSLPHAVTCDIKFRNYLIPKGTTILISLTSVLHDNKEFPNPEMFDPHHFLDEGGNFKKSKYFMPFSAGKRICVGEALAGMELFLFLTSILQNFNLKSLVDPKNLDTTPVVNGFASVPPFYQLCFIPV
# Procedure, shortened: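 Signal: luciferase luminescence reporting luciferin produced by CYP2C9. Conditions: 10nM enzyme, Luciferin-H 100uM at KM, 25mM KPO4, 37C, 60 min NADPH-driven reaction. Reference: 57uM sulphaphenazole as 100% inhibition.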
# [2] = qHTS profiling for inhibitors of Plasmodium falciparum (3D7) proliferation (AID 743322);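 further: infected erythrocytes exposed to compound for 72 h before lysis; 100% = DMSO vehicle wells and 0% = 0.29 µM artemisinin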; conditions: P. falciparum 3D7 proliferation; at 28.7 µM (top of the series)
# Procedure, shortened: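 Parasite DNA was quantified by SYBR Green I fluorescence (ex 485, em 535 nm) after overnight lysis in saponin/Triton buffer at room temperature. Cultures at 0.3% parasitemia and 2.5% hematocrit were first exposed to compound for 72 h at 37 C; signals were normalised to artemisinin (0.29 uM) and vehicle wells.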
# [3] = qHTS profiling for inhibitors of Plasmodium falciparum (DD2) proliferation (AID 743323; call rule not given here); conditions: lower = more inhibition; at 28.7 µM (top of the series)
# Procedure, shortened: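 P. falciparum Dd2-infected erythrocytes (0.3% parasitemia, 2.5% hematocrit) exposed 72 h at 37 C, 5% CO2. Lysis with SYBR Green, overnight at room temperature, fluorescence 485/535 nm; normalized to 0.29 uM artemisinin and DMSO.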
# [4] = qHTS profiling for inhibitors of Plasmodium falciparum (HB3) proliferation (AID 743324); conditions: Plasmodium falciparum HB3 blood-stage proliferation; at 28.7 µM (top of the series);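 further: 100% = DMSO vehicle wells and 0% = artemisinin-treated control wells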
# Procedure, shortened: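 SYBR Green fluorescence (485 ex/535 em) of lysed cultures, incubated overnight at room temperature in the dark, quantifies parasite DNA. Infected erythrocytes at 0.3% parasitemia and 2.5% hematocrit were exposed 72 h; values normalized to DMSO and 0.29 uM artemisinin controls.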
# [5] = target: Cytochrome P450 3A4 (Homo sapiens) (UniProt P08684); experiment: qHTS Assay for Inhibitors and Substrates of Cytochrome P450 3A4 (AID 884); further: nearly all actives have a fitted effect of over 50% in size; further: potency means the concentration at half of the fitted maximal effect; on activity change, negative = inhibition: on the % scale 0 is the no-effect control and ±100 the full control effect
# Chain of Cytochrome P450 3A4 (Homo sapiens) (P08684 whole entry, looked up): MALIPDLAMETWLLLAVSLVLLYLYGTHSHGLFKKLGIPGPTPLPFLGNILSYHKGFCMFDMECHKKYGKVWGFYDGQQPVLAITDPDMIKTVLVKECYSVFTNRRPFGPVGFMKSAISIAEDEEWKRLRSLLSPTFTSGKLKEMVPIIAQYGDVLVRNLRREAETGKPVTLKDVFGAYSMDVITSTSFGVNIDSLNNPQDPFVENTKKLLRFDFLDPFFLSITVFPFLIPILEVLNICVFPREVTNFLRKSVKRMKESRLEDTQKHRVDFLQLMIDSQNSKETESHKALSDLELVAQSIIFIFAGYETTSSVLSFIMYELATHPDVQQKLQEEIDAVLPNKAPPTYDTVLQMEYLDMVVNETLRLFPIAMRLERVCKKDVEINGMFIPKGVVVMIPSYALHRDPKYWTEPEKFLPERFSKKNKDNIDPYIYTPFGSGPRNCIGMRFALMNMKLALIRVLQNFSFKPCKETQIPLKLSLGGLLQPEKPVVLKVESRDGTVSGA
# Procedure, shortened: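 Luminescent readout of luciferin produced by CYP3A4 (20 nM) dealkylation of Luciferin-PPXE, 25 uM (its KM). NADPH-driven reaction ran 60 min at RT after 10 min compound preincubation; data scaled to 57 uM ketoconazole as 100% inhibition.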
# [6] = target: Cytochrome P450 3A4 (Homo sapiens) (UniProt P08684); experiment: qHTS Assay for Activators of Cytochrome P450 3A4 (AID 885); further: nearly all actives have a fitted effect of over 65% in size
# Procedure, shortened: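 Human CYP3A4 dealkylates Luciferin-PPXE to luciferin, which luciferase detection converts to light. Substrate was at its KM (25uM), buffer 200mM KPO4, reaction 60 min at RT.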
# [7] = target: Cytochrome P450 2D6 (Homo sapiens) (UniProt P10635); experiment: qHTS Assay for Inhibitors and Substrates of Cytochrome P450 2D6 (AID 891); further: nearly all actives have a fitted effect of over 60% in size; further: potency means the concentration at half of the fitted maximal effect;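 on activity change, negative = inhibition: luciferin methyl ether substrate demethylated by CYP2D6 with NADPH regeneration; on the % scale 0 is the no-effect control and ±100 the full control effect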
# Chain of Cytochrome P450 2D6 (Homo sapiens) (P10635 whole entry, looked up): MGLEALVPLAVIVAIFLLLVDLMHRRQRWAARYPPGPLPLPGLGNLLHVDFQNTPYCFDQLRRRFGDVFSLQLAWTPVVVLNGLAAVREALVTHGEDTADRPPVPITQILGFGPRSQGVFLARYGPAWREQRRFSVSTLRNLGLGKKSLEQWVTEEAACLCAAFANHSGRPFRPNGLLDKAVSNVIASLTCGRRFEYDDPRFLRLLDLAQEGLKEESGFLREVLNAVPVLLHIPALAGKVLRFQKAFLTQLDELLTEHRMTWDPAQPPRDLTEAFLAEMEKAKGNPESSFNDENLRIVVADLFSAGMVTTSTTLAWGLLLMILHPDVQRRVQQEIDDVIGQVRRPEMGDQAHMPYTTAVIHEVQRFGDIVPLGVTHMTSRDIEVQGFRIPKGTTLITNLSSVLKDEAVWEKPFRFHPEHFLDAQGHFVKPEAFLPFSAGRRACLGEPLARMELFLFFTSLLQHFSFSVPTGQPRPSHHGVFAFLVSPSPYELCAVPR
# Procedure, shortened: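 Luminescent read-out of luciferin formed by 5 nM human CYP2D6 demethylating 30 uM Luciferin-ME EGE (Km level) over 60 min at room temperature after NADPH regeneration addition. Data normalized to full inhibition by 1.43 uM quinidine.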
# [8] = target: Cytochrome P450 2C19 (Homo sapiens) (UniProt P33261); experiment: qHTS Assay for Inhibitors and Substrates of Cytochrome P450 2C19 (AID 899); further: nearly all actives have a fitted effect of over 60% in size; further: potency means the concentration at half of the fitted maximal effect
# Chain of Cytochrome P450 2C19 (Homo sapiens) (P33261 whole entry, looked up): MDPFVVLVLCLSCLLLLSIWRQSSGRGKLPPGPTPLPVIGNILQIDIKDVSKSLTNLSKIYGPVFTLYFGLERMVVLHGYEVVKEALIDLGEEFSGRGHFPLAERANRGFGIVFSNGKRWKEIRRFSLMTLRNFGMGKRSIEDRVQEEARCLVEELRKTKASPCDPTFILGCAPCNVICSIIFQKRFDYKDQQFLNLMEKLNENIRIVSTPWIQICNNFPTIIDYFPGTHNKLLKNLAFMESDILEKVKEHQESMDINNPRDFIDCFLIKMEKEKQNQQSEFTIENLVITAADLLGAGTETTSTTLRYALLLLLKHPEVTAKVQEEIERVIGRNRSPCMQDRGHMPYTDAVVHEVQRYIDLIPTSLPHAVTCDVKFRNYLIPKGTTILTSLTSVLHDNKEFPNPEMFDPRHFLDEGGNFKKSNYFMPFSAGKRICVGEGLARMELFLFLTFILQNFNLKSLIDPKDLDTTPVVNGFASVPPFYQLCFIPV
# Procedure, shortened: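 Signal comes from luciferase acting on luciferin released by CYP2C19-mediated hydroxylation of Luciferin-H EGE, 10uM (KM). Assay mix: 5nM enzyme, 50mM KPO4; 60 min at 37C with NADPH regeneration. Data normalized against 57uM ketoconazole.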
compound,measurement,setting,value
COc1ccc(OC[C@@H](CO)OC)cc1,Potency,[1],inactive
C=CC[C@@H]1C=C[C@H](O/N=C2\c3cc(OC)ccc3O[C@H](c3cccc(OC)c3)[C@H]2O)[C@H](CO)O1,Potency,[1],398 nM (active)
CS(=O)(=O)c1ccc(-c2cnc(N)c(-c3ccc(C(F)(F)F)nc3)c2)cc1,remaining parasite growth % (stronger effect = lower value),[2],2.16%
same,"activity, percent of control",[3],8.27%
same,"remaining proliferation (% of control), lower = more inhibition",[4],4.13%
CCCCC#CC1C=CC(OC(C)=O)C(COC(C)=O)O1 (centres undefined),Potency,[1],inactive
same,Potency,[5],2510 nM (active)
same,"activity change, positive = activation",[6],-63.9% [at 11.4 µM] (inactive)
same,Potency,[7],inactive
COc1ccc(/C=C/C(=O)c2ccc(OC)cc2O)cc1,Potency,[1],inactive
same,Potency,[5],3160 nM (active)
same,"activity change, positive = activation",[6],-92.3% [at 11.4 µM] (inactive)
same,Potency,[7],inactive
C=CCCC/C=C(/C)C(OCc1ccc(OC)cc1)C(CC/C=C(\C)C(N)=O)OC (centres undefined),Potency,[1],inactive
same,Potency,[5],3980 nM (active)
same,"activity change, positive = activation",[6],-96.8% [at 11.4 µM] (inactive)
CCCNC(=O)OC[C@@H]1O[C@H](CCO/N=C(\C)CCN2CCc3nc(-c4ccccc4)c(-c4ccccc4)cc3C2)C=C[C@@H]1Oc1ccc(OC)cc1,Potency,[1],2000 nM (active)
same,Potency,[5],3160 nM (active)
same,"activity change, positive = activation",[6],-74.2% [at 11.4 µM] (inactive)
COC(=O)C1=C(C)N(Cc2ccccc2)C2=C3C(=O)N(C)C(=O)C3[C@@](O)(C(=O)OC)C(=O)N2C1c1ccccc1 (some centres undefined),Potency,[1],inactive
same,"activity change, negative = inhibition",[5],-21.3% [at 11.4 µM] (inactive)
same,"activity change, positive = activation",[6],-32.3% [at 11.4 µM] (inactive)
same,Potency,[7],inactive
same,Potency,[8],inactive
OCC1OC(/C=C\c2ccccc2)C=CC1Oc1ccc2c(c1)OCO2 (centres undefined),Potency,[1],inactive
same,Potency,[5],398 nM (active)
same,"activity change, positive = activation",[6],-105% [at 11.4 µM] (inactive)
same,Potency,[7],3980 nM (active)
same,Potency,[8],251 nM (active)

# — PubChem BioAssay (NCATS)
